# Bioassay records as filed in PubChem BioAssay.
# D1 potentiator – potentiators of human D1 dopamine receptor. P21728. HEK293 TREx D1 cells, calcium flux, dopamine EC20 potentiation. potentiation, % at 10 µM. actives 0.036% (n = 360,000). AID 504651; in the data active = potentiation above about 30%; note: 0% is about no effect
# Target sequence (P21728 whole entry, looked up): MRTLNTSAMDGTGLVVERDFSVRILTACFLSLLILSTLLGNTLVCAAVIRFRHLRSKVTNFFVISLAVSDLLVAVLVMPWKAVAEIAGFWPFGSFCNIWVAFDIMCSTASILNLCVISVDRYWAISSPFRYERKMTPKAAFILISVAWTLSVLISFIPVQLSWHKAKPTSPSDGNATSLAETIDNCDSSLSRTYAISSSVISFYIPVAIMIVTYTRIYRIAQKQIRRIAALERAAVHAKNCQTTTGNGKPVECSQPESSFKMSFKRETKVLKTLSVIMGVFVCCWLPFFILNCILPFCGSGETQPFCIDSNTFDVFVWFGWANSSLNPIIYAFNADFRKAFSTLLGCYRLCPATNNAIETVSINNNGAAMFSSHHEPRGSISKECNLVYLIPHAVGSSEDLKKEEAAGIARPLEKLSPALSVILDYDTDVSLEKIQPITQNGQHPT
# D1 agonist – activates the human D1 dopamine receptor | HEK293 T-REx D1 cells, calcium flux, agonist mode | actives 1% (n = 360,000) | activation, % at 2 µM | P21728; note: 0% is about no effect
#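 Inducible HEK293 T-REx D1 cells, force-coupled to calcium signalling, were plated at 4000 cells/well with tetracycline and held overnight at 30 C. After no-wash calcium dye loading, compound-evoked calcium rise over 180 s flagged agonists.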
# TRHR agonist – TRH receptor (human) agonism. activation, % at 2 µM. actives 0.18% (n = 360,000). P34981. TRHR cells, calcium flux fluo-8, FDSS agonist mode; note: 0% is about no effect
#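 Agonist-mode FDSS calcium read (Ex 480/Em 530, 1 s cycles) in 1536-well TRHR cells with fluo-8 dye, after 10-cycle baseline and 23 nL compound addition; TRH at EC20 (10 nM final) added afterwards for the enhancer phase.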
# D1 antagonist – antagonists of human D1 dopamine receptor | P21728 | activity change, negative = inhibition, % at 10 µM | HEK293 TREx D1 cells, calcium flux, dopamine EC80; stronger effect = lower value | actives 3.2% (n = 360,000) | AID 504652; in the data active = activity change below about -30%; note: % is set by controls: 0 for no effect and ±100 for the full control effect
#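 Tetracycline-induced HEK293 T-REx cells with force-coupled D1 receptor were loaded with a no-wash calcium dye. Compound was added after a 10 s baseline and read kinetically for 180 s; EC80 dopamine was then added and calcium flux followed another 180 s.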
# TRHR PAM – allosteric enhancers of human TRH receptor | enhancement, % at 2 µM | TRHR cells, fluo-8 calcium fluorescence, EC20 TRH enhancement | P34981 | actives 0.66% (n = 360,000); in the data active = enhancement above about 30%; note: 0% is about no effect
#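 TRHR-expressing cells loaded with fluo-8 calcium dye were read kinetically (ex 480/em 530) during compound addition, then stimulated with an EC20 of TRH (10 nM final). Enhancement of the Gq-mediated intracellular calcium response was scored.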
# Starred values were filed as active, the others as inactive; nt = no result given; ! = a repeat was not active. A selection: hits, their analogues and other compounds. The true share with any hit is near 4.6%. Cut-off read from the data, not from the text of the source, unless noted: active = activation above about 30%; inactive = the rest.
SMILES,D1 potentiator,D1 agonist,TRHR agonist,D1 antagonist,TRHR PAM
CCOC(=O)c1cc(C)n(CC2CCC(C(=O)Nc3ccc(OC)cc3)CC2)c1C (stereo not given),-1,0,0,-23,6
COc1ccc(NC(=O)C2CCCN(S(=O)(=O)c3c(C)[nH]c(=O)[nH]c3=O)C2)cc1 (stereo not given),-4,0,1,-31*!,-4
Cc1oc(C)c(C(=O)O)c1COc1ccc(C(=O)O)cc1,-5,1,0,-23,14
C=CCc1ccc(OCCCNCc2ccccc2)c(OC)c1,-10,6,0,-13,3
CCOc1ccccc1NC(=O)CN(c1cc(C)cc(C)c1)S(=O)(=O)c1c(C)noc1C,0,0,0,-40*,-1
CCc1cc(=O)[nH]c(SCc2nc(-c3ccc(C(F)(F)F)cc3)no2)n1,0,7,0,3,-5
CC(=O)Cc1nsc(NC(=O)c2ccc(-c3ccc(Cl)cc3Cl)o2)n1,-9,4,0,-31*,4
O=C(CN1C(=O)COc2ccc(Cl)cc21)Nc1ccc(F)cc1,-6,25,1,-34*,3
CN(/N=C/c1ccc(-c2ccc([N+](=O)[O-])cc2)o1)c1ccccc1,10,234*,37*,-67*,1
O=C(NCCN1CCOCC1)Nc1ccc(Cl)cc1Cl,2,1,0,-45*,2
CCc1ccc(-c2cn3c(n2)sc2cc(C(=O)NCCC4=CCCCC4)ccc23)cc1,-1,-1,0,18,2
COc1cc2c(cc1OC)C(COc1ccc(F)cc1)N(C(=O)c1cccc(F)c1)CC2 (stereo not given),-2,1,0,-23,-4
Oc1ccccc1C1C=C(c2ccc3c(c2)OCO3)NC(c2cccc(F)c2)N1 (stereo not given),2,9,0,1,11
CCOc1ccc(Sc2cc(C(=O)NCc3ccccc3Cl)c3ccccc3n2)cc1,-2,4,1,-36*,11
Cc1ccc(C(NC(=O)N2CCOCC2)=C(Cl)Cl)cc1F,-2,-1,-3,-37*,2
COc1ccc(C(=O)c2sc(Nc3cccc(OC)c3)c(C(=O)Nc3cccc(C)c3C)c2N)cc1,7,71*,-1,-51*,6
O=C(CN1C(=O)C2CC=CCC2C1=O)Nc1nc(-c2ccc(F)cc2)cs1 (stereo not given),0,5,0,-46*,5
O=C(COc1ccccc1)Nc1ccc(Cl)c(-c2nc3ncccc3o2)c1,-12,0,0,-44*,3
Cc1oc(-c2ccccc2)nc1C(=O)OCC(=O)NC(C)c1ccccc1 (stereo not given),10,0,-1,-4,8
c1ccc(OCCCCN2CCCCC2)cc1,0,4,1,1,3
CCC(C(=O)Nc1cc(OC)ccc1OC)n1c(C)c2cnn(-c3ccccc3)c(=O)c2c1C (stereo not given),-1,8,-2,-1,-3
Cn1c(=O)c2sccc2n2c(CCC(=O)Nc3ccc(F)cc3)nnc12,0,-1,0,-2,2
O=C(Nc1ccccc1)Nc1cc(Cl)cc(Cl)c1,-14,23,2,-27,-11
COc1ccc(/C=C/c2ccncc2)cc1,-9,2,-1,-34*,1
CC(=O)c1cccc(CN2CCCC(C(=O)Nc3ccc(-c4ccco4)cc3)C2)c1 (stereo not given),-11,12,0,-46*,-2
SMILES,D1 potentiator,D1 agonist,TRHR agonist,D1 antagonist,TRHR PAM
COc1ccc2c(c1)C(C)=CC(C)(C)N2S(=O)(=O)c1ccc(Br)cc1,-2,2,0,-30*,-10
O=C(O)CC(C(=O)Nc1ccc(Cl)cc1Cl)C1CCCO1 (stereo not given),-2,0,1,-63*,-4
CCCCNC(=O)c1cc2c(=O)n3cccc(C)c3nc2n1C,-8,1,0,9,-1
N#CN1CCC(NC(=O)c2ccc(C(F)(F)F)cc2)CC1,-5,0,-1,-1,2
O=C(Nc1cccc(Cl)c1)c1ccc2nc(CCc3ccccc3)oc2c1,-1,11,1,-14,4
CN(Cc1ccon1)C(=O)CC1C(=O)NCCN1Cc1ccccc1C(F)(F)F (stereo not given),1,0,0,-12,2
CCCSc1oc(-c2ccco2)nc1S(=O)(=O)c1ccc(C)cc1,-7,3,0,0,-6
COC(=O)c1cc(NC(=O)Nc2ccc3snnc3c2)cc(C(=O)OC)c1,-4,7,0,-13,3
Cc1cc(Cl)ccc1OCC(=O)Nc1ccccc1N1CCOCC1,6,-1,0,25,10
CC(C)Oc1ccc(CNC(=O)c2ccc3c(c2)nc2n3CCCCC2)cc1,-4,1,-1,3,2
Cc1ccccc1NC(=O)C(=O)NCCCN1CCCC1=O,1,3,0,6,19
CCOC(=O)c1sc2cc([N+](=O)[O-])cc(SCC(C)C)c2c1N,-4,55*,14,18,-1
CCc1ccc2oc(C(=O)NCc3ccccc3)cc(=O)c2c1,-3,6,-1,-23,-10
CCN(C(=O)Cn1cc(C(=O)c2ccc(F)cc2)c(=O)c2ccc(C)nc21)c1cccc(C)c1,0,2,1,2,-3
Cc1cc(C)c(NC(=O)CCn2c(=O)c3cccn3c3ccccc32)c(C)c1,3,13,0,-49*,-5
CCOC(=O)c1c(C)oc2nc(C)nc(NCCc3ccc(OC)c(OC)c3)c12,0,2,0,0,22
Cc1cc2ccccc2n1CCNC(=O)c1ccccc1F,-3,1,-1,-23,-1
COc1ccc(C(=O)CN2CCN(S(=O)(=O)c3ccc(F)cc3)CC2)cc1,-4,3,0,-30*,-2
CCOc1ccc(CC(=O)Nc2c(C(=O)Nc3ccc(OC)cc3OC)oc3ccccc23)cc1,-3,2,0,-5,-4
COc1ccccc1C(=O)Nc1ccc(S(=O)(=O)Nc2nccs2)cc1,nt,4,1,-31*,1
O=C(NCC(c1ccco1)S(=O)(=O)c1cccs1)c1ccc(C(F)(F)F)cc1 (stereo not given),1,1,0,1,-2
COc1ccc(N2CCN(C(=S)Nc3ccccc3)CC2)cc1,11,-2,0,-11,-4
O=C(N/N=C/c1ccc([N+](=O)[O-])cc1)c1ccc(NS(=O)(=O)c2cccs2)cc1,-4,1,5,-11,-1
COc1ccc(-c2nc(SCC(=O)NC3CCCC3)c(-c3ccccc3)[nH]2)cc1OC,0,1,-1,2,0
COc1ccccc1OCCC(=O)OCC(=O)NCc1ccc(Cl)cc1,-1,1,-1,-3,4
